Screening results as filed in PubChem.
CatS block: inhibitors of human cathepsin S, biochemical, compound mixtures; inhibition, %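 (tested at 5 µM per compound within 10-compound mixtures)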; recombinant cathepsin S, AMC dipeptide fluorescence, pooled mixtures; 0.06% of 62,000 active; P25774; in the data active means inhibition above about 32%, passing the limit was not always enough; inconclusive means no clear call, values can overlap the other calls
Target sequence (P25774 115-331 limits assumed): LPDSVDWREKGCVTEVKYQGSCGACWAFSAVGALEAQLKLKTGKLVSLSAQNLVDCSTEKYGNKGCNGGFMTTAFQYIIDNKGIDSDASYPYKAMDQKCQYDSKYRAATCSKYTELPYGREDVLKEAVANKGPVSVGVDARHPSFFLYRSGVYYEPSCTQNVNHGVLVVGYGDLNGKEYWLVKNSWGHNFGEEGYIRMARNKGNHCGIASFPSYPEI
CatB block: human cathepsin B inhibitors, primary screen, biochemical, fluorogenic substrate | P07858 | purified cathepsin B, fluorescence | inhibition, %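 (tested at 10 µM)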 | 0.1% of 63,000 active | AID 453, 2006; in the data active means inhibition above about 21%
CatL inh: inhibitors of human cathepsin L, biochemical; AID 460, 2006; Procathepsin L (Homo sapiens), P07711; 0.17% of 58,000 active; purified cathepsin L, fluorogenic substrate, fluorescence; inhibition, %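 (tested at 10 µM)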; in the data active means inhibition above about 45%
C1s block: complement C1s protease inhibitors, primary screen, biochemical, 10-compound mixtures | 0.16% of 62,000 active | Complement C1s subcomponent (Homo sapiens), P09871 | mean inhibition % of two 10-compound mixtures (hits give high values), % at 5 µM (by protocol) | purified C1s, fluorogenic AMC substrate, pooled mixtures;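 active means inhibition above 20% in each of the two 10-compound mixture wells holding the compound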
CatG inh: human cathepsin G inhibitors, primary screen, biochemical, pooled compound mixtures, AMC fluorescence; inhibition, % at 5 µM (by protocol); purified enzyme, AMC-tetrapeptide fluorescence; 0.2% of 62,000 active;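 active means inhibition above 20% in each of the two mixture wells holding the compound; inactive means inhibition of 20% or less in either well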
Target sequence (P08311 21-244 limits assumed): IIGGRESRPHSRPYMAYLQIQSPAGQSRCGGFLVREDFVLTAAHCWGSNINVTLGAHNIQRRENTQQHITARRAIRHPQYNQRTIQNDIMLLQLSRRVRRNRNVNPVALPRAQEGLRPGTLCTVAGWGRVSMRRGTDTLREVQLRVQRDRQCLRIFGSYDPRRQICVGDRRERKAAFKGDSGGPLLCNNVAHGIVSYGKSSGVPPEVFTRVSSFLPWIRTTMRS
CatB mixtures: cathepsin B inhibitors from pooled compounds, primary screen, biochemical, compound mixtures, AMC fluorescence; P07858; Purified cathepsin B, AMC dipeptide fluorescence; inhibition, %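 (ten-compound pools at 5 µM per compound and 50 µM total)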; 0.06% of 62,000 active; AID 488, 2006; in the data active means inhibition above about 22%, passing the limit was not always enough; inconclusive means no clear call, values can overlap the other calls
Hits are given with their value; 0 = inactive; ? = inconclusive; - = no result given. Compounds with a hit are over-represented: about 0.54% of the library has one in this group of screens.

SMILES	CatS block	CatB block	CatL inh	C1s block	CatG inh	CatB mixtures
COc1nc(N2CCCCCC2)nc(N2CCCCCC2)n1	0	0	0	0	0	0
Cc1ccc(C)c(Cn2c(CN(C)Cc3ccccc3)nc3c2c(=O)n(C)c(=O)n3C)c1	0	0	0	0	0	0
Cc1ccc2c(C(=O)CN3CCCCC3CCO)c(C)[nH]c2c1 (stereo not given)	0	0	0	0	0	30
O=c1c(-c2ccco2)[n+]([O-])c2ccccc2n1OCc1ccccn1	0	0	0	29	0	0
CCn1c(Oc2ccc(Oc3ncc(Cl)cc3Cl)cc2)nc2c1c(=O)n(C)c(=O)n2C	0	0	0	0	0	0
O=C(c1ccco1)N1C(=O)c2cccc3cccc1c23	0	0	0	25	0	0
CCOC(=O)c1c(C)n(C(=O)c2ccco2)c(=O)n1C(=O)c1ccco1	0	0	0	49	23	0
CCOc1ccc(NS(=O)(=O)c2ccc(OCC(=O)N3CCCC3)cc2)cc1	0	0	0	0	0	0
O=C1CS/C(=N\C(=O)N2c3ccccc3Sc3ccccc32)N1	0	0	0	0	0	0
C=CC(=C)CC(NC)c1ccccc1 (stereo not given)	0	0	53	0	0	0
Cc1ccsc1/C=c1\sc2ncnn2c1=O	0	0	0	0	43	0
O=C(CSc1ccc2nnc(-c3ccccn3)n2n1)NCc1ccco1	0	0	0	0	0	0
CC(=O)Nc1c(C(=O)c2ccccc2)oc2ccccc12	?	0	104	0	0	0
O=S(=O)(c1ccccc1)N1CCN(S(=O)(=O)c2ccccc2)C1	0	0	0	0	0	0
COc1ccc2c(c1)CCc1c(C(=O)NC3CCCCC3)noc1-2	0	0	0	0	74	0
COc1ccc(C(=O)NCCCn2ccnc2)cc1	0	0	-	0	0	0
COc1ccc(N2CCN(CC(=O)Nc3cc(C)on3)CC2)cc1	0	0	0	0	0	0
N#Cc1ccsc1NC(=O)c1cnccn1	0	66	0	0	0	0
COC(=O)c1c(C(=O)OC)c2ccncn2c1Cl	0	0	0	0	0	0
CSc1nc(C2CC2)cc(-c2cccs2)c1C#N	0	48	0	0	0	0
O=C(Nc1ccc(OC(=O)c2ccco2)cc1)c1ccco1	0	0	0	0	0	0
COc1cccc(N2C(=O)N(c3ccccc3Cl)C3CS(=O)(=O)CC32)c1 (stereo not given)	0	0	0	23	0	0
CCN1CCN(c2ccc(-n3c(C)nc4c(cnn4-c4ccccc4Cl)c3=O)cc2)CC1	0	0	-	0	0	0
COc1ccc2c(c1)CCc1c(C(=O)NCc3ccco3)noc1-2	0	0	0	0	56	0
COCC(C)NC(=O)c1cc(-c2ccccc2OC)on1 (stereo not given)	0	0	0	0	0	0
SMILES	CatS block	CatB block	CatL inh	C1s block	CatG inh	CatB mixtures
COc1ccc(-c2nnc(NC(=O)c3ccc(S(=O)(=O)N4COCC4(C)C)cc3)o2)cc1	0	0	0	0	0	0
CCCCNC(=O)c1ccc2c(c1)N(CC)C(=O)c1ccccc1S2(=O)=O	0	0	0	0	0	0
COc1ccccc1N(CN1CCCC1=O)C(=O)COc1ccccc1	0	0	0	0	0	0
CCOC(=O)C1CCN(C(=O)CSc2ccccc2)CC1	0	0	0	65	0	0
Cc1cnc(C(=O)Nc2cccc3ncccc23)cn1	0	0	0	0	0	0
CCOC(=O)C1CCN(C(=O)CC(C)c2ccccc2)CC1 (stereo not given)	0	0	0	0	0	0
COc1ccc(-c2[nH]ncc2-c2cnn(-c3ccccc3)c2)c(O)c1	0	0	-	0	0	0
CCN1C(=O)c2cccc3cccc1c23	0	0	0	0	0	0
CCOC(=O)Cc1csc(NS(=O)(=O)c2ccc3c4c(cccc24)C(=O)N3CC)n1	55	0	0	0	0	0
COc1ccccc1NC(=O)COc1ccc(CO)cc1Cl	0	0	0	0	0	0
COC(=O)NC1CSCC1OC(=O)c1ccc(Br)cc1 (stereo not given)	0	0	0	0	0	0
COc1ccc2c(c1OC)C(=O)N1c3ccccc3C(=O)N(c3ccccc3)C21 (stereo not given)	0	0	0	0	0	0
CC1CN(S(=O)(=O)c2ccc(C(=O)Nc3sc4c(c3C(N)=O)CCN(C)C4)cc2)CC(C)O1 (stereo not given)	0	0	0	0	0	0
CCOc1ccc(NS(=O)(=O)c2ccc(NS(C)(=O)=O)cc2)cc1	0	0	76	0	0	0
CC(=O)NC(=O)NC1CSCC1OC(C)=O (stereo not given)	0	0	0	58	0	0
CC(=O)c1c(OC(=O)c2ccco2)c2ccccc2n1C	0	0	0	41	0	0
CCOC(=O)c1sc(=NC(=O)c2ccc(S(=O)(=O)N3CC(C)OC(C)C3)cc2)n(C)c1C (stereo not given)	0	43	0	0	0	0
COc1ccc2c(c1)CCc1c(C(=O)NCCCn3ccnc3)noc1-2	0	0	0	0	36	0
CC(=O)Nc1c(C(=O)C2CC2)oc2ccccc12	0	0	0	0	0	0
CCn1cc(C(=O)Nc2ccc(-n3cnnn3)c(OC)c2)c(=O)c2ccc(C)nc21	0	0	0	0	0	0
COc1nc(N(C#N)CC(N)=O)nc(N2CCCC2)n1	0	37	0	0	0	23
Cc1occc1C(=O)n1nnc2ccccc21	0	0	0	0	0	0
CCSc1ccccc1C(=O)n1nnc2ccccc21	0	32	0	39	35	30
CC(=O)c1cccc(NC(=O)N2CCCC2C(=O)NC2CCCCC2)c1 (stereo not given)	0	0	0	0	0	0
COc1ccc(C(=O)n2nc(-c3ccccc3)nc2N)cc1OC	0	0	-	0	44	0
SMILES	CatS block	CatB block	CatL inh	C1s block	CatG inh	CatB mixtures
COc1ccc(CNC(=O)c2noc3c2CCCC3)cc1	0	0	0	0	0	0
COCCCNC(CC(=O)Nc1ccccc1C(=O)OC)C(=O)O (stereo not given)	0	0	0	22	0	0
COc1ccc2c(c1)CCc1c(C(=O)NCCN3CCOCC3)noc1-2	0	0	0	0	58	0
O=C1CC(c2ccco2)Cc2nc(N3CCc4ccccc4C3)ncc21 (stereo not given)	0	21	0	0	0	0
O=c1nc(-c2ccccc2)n(-c2ccccc2)c2ncccc12	0	0	0	0	0	0
COCCNC(=O)c1noc2c1CCc1cc(OC)ccc1-2	0	0	0	0	50	0
